Results taken from PubChem BioAssay (NCATS).
Records with an inconclusive call do not appear. Activity calls are given as the source filed them. Calls come from the whole dose curve; as a rule, active = well fitted curve in the direction sought with a large enough effect; inconclusive = small, poorly fitted or top-dose-only effect, or another doubt; inactive = no such curve, though single readings can be large; an effect the other way counts as inactive or inconclusive.

Key:
[1] = OV-KATE Cancer Cell Toxicity qHTS against the NCATS CANVASS Library (AID 1347345)
Procedure, shortened: (§1)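 ATP content after 72 h treatment, detected by CellTiter-Glo luminescence (15min room-temperature development), reflects cell viability. Wells contained 1000 cells and received compounds at 11 concentrations.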

[2] = HPAF-II Cancer Cell Toxicity qHTS against the NCATS CANVASS Library (AID 1347346); note: series mostly up to about 38 µM; nearly all actives have a fitted effect of over 55% in size
Procedure, shortened: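 1000 HPAF-II cells/well; 4 h pre-incubation; 11-pnt compound titration; 72 h, 37 degrees C/5% CO2; CellTiter-Glo, 15 min RT; luminescence read.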

[3] = OV-SAHO Cancer Cell Toxicity qHTS against the NCATS CANVASS Library (AID 1347348); note: series mostly up to about 38 µM; nearly all actives have a fitted effect of over 55% in size
Procedure, shortened: as §1

[4] = COV-362 Cancer Cell Toxicity qHTS against the NCATS CANVASS Library (AID 1347352); note: series mostly up to about 38 µM
Procedure, shortened: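 1000 cells/well, 4 h pre-incubation 37 °C/5% CO2; 11-pnt titration; 72 h; CellTiter-Glo 15 min RT, luminescence.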

[5] = HPAF-II 24hr Apoptosis Induction qHTS against the NCATS CANVASS Library (AID 1347356)
Procedure, shortened: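 500 HPAF-II cells/well; compounds in 11-pnt qHTS; 24 h, 37 C/5% CO2; Caspase-Glo 3/7 added, 15 min RT dark; luminescence read. Doxorubicin control.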

[6] = HEK293 18hr Apoptosis Induction qHTS against the NCATS CANVASS Library (AID 1347357)
Procedure, shortened: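 HEK293 cells (500/well, DMEM + 10% FBS) treated with an 11-point series for 18 h at 37 degrees C. Caspase-3/7 activity read by Caspase-Glo luminescence after 15 min at room temperature.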

[7] = HPAF-II 12hr Apoptosis Induction qHTS against the NCATS CANVASS Library (AID 1347358)
Procedure, shortened: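 Caspase-Glo 3/7 luminescence (DEVD substrate) reports caspase activity in HPAF-II cells after 12 h compound treatment at 37 degrees C. Compounds were tested in an 11-point series. Doxorubicin served as control.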

[8] = HEK293 24hr Apoptosis Induction qHTS against the NCATS CANVASS Library (AID 1347359)
Procedure, shortened: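 HEK293 cells (500/well, DMEM + 10% FBS) were exposed to compounds in an 11-point series for 24 hours at 37 degrees C, then caspase-3/7 activity was read by Caspase-Glo DEVD luciferase luminescence after 15 min.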

[9] = HPAF-II 18hr Apoptosis Induction qHTS against the NCATS CANVASS Library (AID 1347360)
Procedure, shortened: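 HPAF-II cells at 500/well were exposed for 18 h at 37 C to an 11-point compound series. Caspase-3/7 activity was read by Caspase-Glo luminescence after 15 min at RT.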

[10] = biological target: Luciferin 4-monooxygenase (Photinus pyralis) (UniProt P08659); assay: Firefly luciferase counterscreen qHTS: Assay Interference Panel against the NCATS CANVASS Library (AID 1347363); note: series mostly up to about 57 µM
Chain of Luciferin 4-monooxygenase (Photinus pyralis) (P08659 whole entry, looked up): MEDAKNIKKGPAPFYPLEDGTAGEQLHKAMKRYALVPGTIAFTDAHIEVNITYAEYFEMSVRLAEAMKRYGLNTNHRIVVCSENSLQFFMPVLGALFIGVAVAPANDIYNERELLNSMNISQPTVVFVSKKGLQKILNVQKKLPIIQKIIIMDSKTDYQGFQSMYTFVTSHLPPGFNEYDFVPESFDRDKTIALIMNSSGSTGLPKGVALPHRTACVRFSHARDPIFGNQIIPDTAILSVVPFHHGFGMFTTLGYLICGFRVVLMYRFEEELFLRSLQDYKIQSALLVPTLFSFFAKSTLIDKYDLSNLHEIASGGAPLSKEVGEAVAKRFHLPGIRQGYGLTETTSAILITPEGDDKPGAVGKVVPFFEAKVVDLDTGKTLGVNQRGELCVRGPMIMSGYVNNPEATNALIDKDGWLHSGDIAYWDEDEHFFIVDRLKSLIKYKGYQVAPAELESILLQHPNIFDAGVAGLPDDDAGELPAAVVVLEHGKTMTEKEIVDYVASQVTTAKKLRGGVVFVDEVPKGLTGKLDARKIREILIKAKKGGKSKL
Procedure, shortened: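 Purified P. pyralis luciferase was added to compounds (11-point series) preincubated 15 min at room temperature with substrate containing 0.013 mM D-luciferin and 0.013 mM ATP; luminescence was read after 5 min.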

[11] = KB-3-1 Cancer Cell Toxicity qHTS against the NCATS CANVASS Library (AID 1347366); note: nearly all actives have a fitted effect of over 75% in size
Procedure, shortened: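 KB-3-1 cells (500/well) in DMEM with 10% FBS were exposed to compounds for 72 h at 37C. Viability was read by CellTiter-Glo luminescence.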

[12] = MCF7 Cancer Cell Toxicity qHTS against the NCATS CANVASS Library (AID 1347369)
Procedure, shortened: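 MCF7 cells (500/well) were exposed 72 h at 37 °C to compounds in an 11-point series. Viability was read as ATP content by CellTiterGlo luminescence.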

[13] = qHTS for ATAD5 Antagonist screened against the NCATS CANVASS Library (AID 1347370);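 note: HEK293T cells carrying an ATAD5 luciferase reporter co-treated with 10 µM 5-fluorouridine; series mostly up to about 46 µM; nearly all actives have a fitted effect of over 65% in size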
Procedure, shortened: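 HEK293T-ATAD5 luc reporter, 2000 cells/well; 5hr attach; cpd + 10 uM 5-FUrd; 16hr 37C, 5% CO2. Readouts: CellTiter-Fluor fluorescence (1hr), then Amplite luciferase luminescence (30min RT).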

[14] = J3T Cancer Cell Toxicity qHTS against the NCATS CANVASS Library (AID 1347371)
Procedure, shortened: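 Dog glioma J3T, 500 cells/well; cpd 11-pt qHTS; 72 hr, 37C/5% CO2; CellTiterGlo ATP luminescence readout.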

[15] = biological target: Nuclear receptor subfamily 1 group I member 3 (Homo sapiens) (UniProt Q14994); assay: qHTS for Constitutive Androstane Receptor (CAR) Agonist screened against the NCATS CANVASS Library (AID 1347373);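 note: every well also contained 1.5 µM PK11195 alongside the test compound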
Chain of Nuclear receptor subfamily 1 group I member 3 (Homo sapiens) (Q14994 whole entry, looked up): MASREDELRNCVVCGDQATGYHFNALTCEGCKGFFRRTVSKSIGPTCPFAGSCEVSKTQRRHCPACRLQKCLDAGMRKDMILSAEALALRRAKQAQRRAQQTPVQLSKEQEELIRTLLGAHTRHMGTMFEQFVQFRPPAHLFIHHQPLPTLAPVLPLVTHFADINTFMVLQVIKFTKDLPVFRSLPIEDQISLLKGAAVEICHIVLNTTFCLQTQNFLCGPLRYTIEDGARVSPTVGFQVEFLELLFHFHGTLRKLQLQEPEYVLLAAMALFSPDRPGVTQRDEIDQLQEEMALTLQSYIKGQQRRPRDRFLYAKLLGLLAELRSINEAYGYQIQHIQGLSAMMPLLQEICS
Procedure, shortened: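 Luciferase read-out (ONE-Glo, 30 min RT) of CYP2B6-2.2kb promoter activity in double-stable HepG2-hCAR cells after 24hr compound exposure with 1.5uM PK11195 present; viability measured first by CellTiter-Fluor.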

[16] = 10-beta competent E. coli microbial cell viability qHTS against the NCATS CANVASS Library (AID 1347376); note: series mostly up to about 46 µM
Procedure, shortened: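 Luminescence from BacTiter-Glo ATP detection served as the viability read-out; bacteria (0.2 OD) had been incubated overnight at 37C with pin-transferred compounds at 11 concentrations.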

[17] = qHTS for Inflammasome Signaling Inhibitors: IL-1-beta AlphaLISA screen against the NCATS CANVASS Library (AID 1347379);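 note: human THP-1 cells primed with LPS then triggered with ATP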
Procedure, shortened: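 THP-1, 1 hr compound pre-incubation, then LPS 250 ng/mL + ATP 1.25 mM (final); 16 hr total with compound; IL-1B AlphaLISA, ex 680/em 615 nm; 11-point qHTS, up to 57.5 uM final.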

[18] = Inflammasome Signaling qHTS Counterscreen: IL-1-beta AlphaLISA counterscreen against the NCATS CANVASS Library (AID 1347381);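 note: cell-free check with purified IL-1β in medium and no THP-1 cells; series mostly up to about 57 µM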
Procedure, shortened: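 Here, no cellular stimulation occurs; compounds in an 11-point series meet 4 pg purified IL-1-beta directly. Bead-based AlphaLISA detection follows (1 h acceptor/antibody, then 30 min donor, dark, room temperature), with excitation at 680 nm.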

[19] = Cytotoxicity qHTS for assessment of Hepg2 cells membrane integrity screened against the NCATS CANVASS Library (AID 1347387)
Procedure, shortened: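 LDH release read by fluorescence (560 nm ex/590 nm em) after CytoTox-ONE addition and 10 min RT; signal tracks lysed cells. HepG2, 2000 cells/well, plated overnight; compound 5 hr, 37C, 5% CO2, final 0.59 nM - 46 uM, 11 points.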

[20] = Viability qHTS for inhibitors of the SERCaMP assay screened against the NCATS CANVASS Library (AID 1347400); note: series mostly up to about 92 µM; nearly all actives have a fitted effect of over 70% in size
Procedure, shortened: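 CellTiter-Glo luminescence readout after 48 h compound exposure (11-pnt qHTS series) of SH-SY5Y-GLuc SERCaMP MJH297 cells seeded at 1000 cells/well; bortezomib positive control.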

Measured: Potency

CC1=CC[C@@]2(C[C@@H]1O)[C@@H](C(=O)O)CC[C@H]2C(C)C
inactive: all assays above

C[C@H]1C[C@@H]([C@@H]2CC[C@]34O[C@H](CC[C@@]35C[C@H](C)C(=O)O5)CN24)OC1=O
inactive: all assays above

C[C@@H]1O[C@H](c2c(O)cc(O)c3c(=O)cc(-c4ccc(O)cc4)oc23)[C@H](O)[C@H](O)[C@H]1O
inactive: all assays above

C[C@@]12C[C@@H](C[C@H]3C(=O)O[C@@H](c4ccoc4)[C@H](OC(=O)c4ccccc4)[C@@H]31)OC2=O
inactive: all assays above

O=Cc1ccc2n1C[C@@]1(OC2)O[C@H](CO)[C@@H](O)[C@@H]1O
inactive: all assays above
